# From ChEMBL document CHEMBL4513145, “CO-ADD screening of Biotechnology Research Centre (C.R.B.t) (Algeria) compounds”
# Several values for one entry are separate records, joined by “and”; a condition that tells them apart may be missing. Identical values can stand only once. Results with a measured potency or affinity are listed apart.
# Assays:
# Staphylococcus aureus = settings: Concentration 32 ug.mL-1, ASSAY_TEST Inhibition of Bacterial Growth, detection method Absorption (OD600), MEDIA CAMHB, plate type 384well, NBS, CORNING #3640, time 18 hr
# Escherichia coli = settings: Concentration 32 ug.mL-1, ASSAY_TEST Inhibition of Bacterial Growth, detection method Absorption (OD600), MEDIA CAMHB, plate type 384well, NBS, CORNING #3640, time 18 hr
SMILES,Inhibition (Staphylococcus aureus) [%],Inhibition (Escherichia coli) [%],Inhibition (Staphylococcus aureus; 32 ug/mL),Inhibition (Escherichia coli; 32 ug/mL)
O=C(OCc1ccccc1)N1CC(Cc2ccccc2)C(O)O1 (centres undefined),13.58,-3.12,,
CC(C)(C)OC(=O)N1C(O)C2CCCC2N1S(=O)(=O)c1ccc([N+](=O)[O-])cc1 (centres undefined),-6.71,-4.07,,
O=C(OCc1ccccc1)N1OC(O)C2CCCCC21 (centres undefined),6.89,-5.21,,
CC1C(O)N(C(=O)OC(C)(C)C)N(S(=O)(=O)c2ccc([N+](=O)[O-])cc2)C1C (centres undefined),14.48,-1.81,,
Cc1ccc(S(=O)(=O)N2CC(Cc3ccccc3)C(=O)N2S(=O)(=O)c2ccc(C)cc2)cc1 (centres undefined),,,-1.12% and 2.54%,-8.26% and -4.89%
CCCCCCCC1CN(S(=O)(=O)c2ccc(C)cc2)N(S(=O)(=O)c2ccc(C)cc2)C1O (centres undefined),7.71,-1.55,,
CC1CN(C(=O)OCc2ccccc2)OC1O (centres undefined),2.79,-4.78,,
